Test results from PubChem BioAssay (Tox21).
Several values for one entry are separate records, joined by “and”; a condition that tells them apart may be missing. Equal entries are not always repeated. Inconclusive results are not listed. A structure can be active in one record and inactive in another. Activity calls are given as the source filed them. Unless noted, the call rests on the fitted dose curve; in most records, active means well fitted curve in the direction sought with a large enough effect in the repeat runs; inconclusive means weak or mixed curves; inactive means no such curve, though single readings can be large; an effect the other way counts as inactive or inconclusive.

Tests used:
[1] = qHTS assay to test for compound auto fluorescence at 535 nm (green) in HEK293 cells (AID 720680); further: potency means the concentration at half of the fitted maximal effect
[2] = qHTS assay to test for compound auto fluorescence at 460 nm (blue) in HEK293 cell free culture (AID 720681)
Method in brief: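 Test compounds were pinned into cell-free culture medium (DMEM with 10% FBS) and fluorescence was read directly at Ex/Em 405/460 nm. Signals were expressed as fluorescence equivalents of triamterene, with DMSO vehicle as control.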

[3] = qHTS assay to test for compound auto fluorescence at 535 nm (green) in HEK293 cell free culture (AID 720682); further: potency means the concentration at half of the fitted maximal effect
Method in brief: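 Each library compound, or DMSO control, is added by pintool to medium alone, comprising DMEM and 10% FBS. Emission at 535 nm following 485 nm excitation is quantified against fluorescein.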

[4] = qHTS assay to test for compound auto fluorescence at 590 nm (red) in HEK293 cell free culture (AID 720683); further: potency means the concentration at half of the fitted maximal effect
Method in brief: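 Tox21 10K library compounds were pinned into cell-free DMEM with 10% FBS and fluorescence was read at excitation 540 nm. Activity is expressed as Rose Bengal sodium equivalency.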

[5] = qHTS assay to test for compound auto fluorescence at 460 nm (blue) in HepG2 cell free culture (AID 720685)
Method in brief: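 Compound (23 nL) or DMSO pinned into cell-free MEM with 10% FBS; blue fluorescence read at 405/460 nm excitation/emission, expressed as auto-fluorescence equivalency to triamterene.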

[6] = qHTS assay to test for compound auto fluorescence at 535 nm (green) in HepG2 cell free culture (AID 720686); further: potency means the concentration at half of the fitted maximal effect
[7] = qHTS assay to test for compound auto fluorescence at 460 nm (blue) in HepG2 cells (AID 720687)
Method in brief: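 Cells (2,000/well in MEM with 10% FBS) attached overnight at 37 C, then were exposed to compound or DMSO for 1 hr at 37 C, 5% CO2. Fluorescence read at Ex/Em 405/460 nm, expressed as triamterene-equivalent signal.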

[8] = target: Glucocorticoid receptor (Homo sapiens) (UniProt P04150); experiment: qHTS assay to identify small molecule agonists of the glucocorticoid receptor (GR) signaling pathway (AID 720691; active means well fitted activation curve with a large enough effect in the signal ratio in the repeat runs, not every such curve was filed as active; the % refers to the signal ratio)
Chain of Glucocorticoid receptor (Homo sapiens) (P04150 whole entry, looked up): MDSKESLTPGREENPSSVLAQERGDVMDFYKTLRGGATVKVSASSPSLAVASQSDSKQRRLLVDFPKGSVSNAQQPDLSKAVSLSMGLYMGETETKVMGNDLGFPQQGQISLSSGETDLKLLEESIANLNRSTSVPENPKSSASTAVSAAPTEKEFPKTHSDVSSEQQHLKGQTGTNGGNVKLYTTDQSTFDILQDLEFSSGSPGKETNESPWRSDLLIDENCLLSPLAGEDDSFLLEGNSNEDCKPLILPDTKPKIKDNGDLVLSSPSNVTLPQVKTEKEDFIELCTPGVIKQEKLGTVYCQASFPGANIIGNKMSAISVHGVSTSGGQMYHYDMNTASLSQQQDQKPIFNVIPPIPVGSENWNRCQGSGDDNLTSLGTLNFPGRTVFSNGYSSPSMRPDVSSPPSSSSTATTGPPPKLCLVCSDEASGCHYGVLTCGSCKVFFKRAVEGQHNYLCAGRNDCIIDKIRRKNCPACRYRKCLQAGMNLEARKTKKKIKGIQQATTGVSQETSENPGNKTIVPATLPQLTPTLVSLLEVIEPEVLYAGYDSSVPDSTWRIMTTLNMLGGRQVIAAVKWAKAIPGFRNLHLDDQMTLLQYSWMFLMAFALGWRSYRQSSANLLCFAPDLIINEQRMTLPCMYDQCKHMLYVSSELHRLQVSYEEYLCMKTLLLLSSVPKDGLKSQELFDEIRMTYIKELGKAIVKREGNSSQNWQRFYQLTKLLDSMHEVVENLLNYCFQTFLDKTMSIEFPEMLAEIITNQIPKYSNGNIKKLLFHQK
Method in brief: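 Agonist mode in a HeLa line carrying a GRE-controlled beta-lactamase reporter. Compounds act for 18 h at 37 C before a 2 h room-temperature FRET substrate step and fluorescence reading.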

[9] = target: Glucocorticoid receptor (Homo sapiens) (UniProt P04150); experiment: qHTS assay to identify small molecule antagonists of the glucocorticoid receptor (GR) signaling pathway (AID 720692; active means well fitted inhibition curve with a large enough effect in the signal ratio in the repeat runs, not every such curve was filed as active; the % refers to the signal ratio; further: potency means the concentration at half of the fitted maximal effect)
Method in brief: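 Cells plated, rested 4 h at 37 C/5% CO2; compounds in DMSO pin-transferred; dexamethasone added to 5 nM final; 18 h at 37 C; B/G FRET substrate added, 2 h room temperature; fluorescence measured.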

[10] = qHTS assay to identify small molecule antagonists of the glucocorticoid receptor (GR) signaling pathway - cell viability counter screen (AID 720693); further: nearly all actives have a fitted effect of over 55% in size; further: potency means the concentration at half of the fitted maximal effect
[11] = qHTS assay for identifying genotoxic compounds that show differential cytotoxicity against isogenic chicken DT40 cell lines with known DNA damage response pathways - wild type cell line (AID 743012); further: nearly all actives have a fitted effect of over 60% in size; further: potency means the concentration at half of the fitted maximal effect
Method in brief: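 Cells (DT40 wild type, 300/well) are treated with DMSO-dissolved compounds after a ~0.5 h pre-incubation and kept 40 h at 37 C/5% CO2. Viability is then measured by CellTiter-Glo luminescence following 30 min at room temperature.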

[12] = qHTS assay for identifying genotoxic compounds that show differential cytotoxicity against isogenic chicken DT40 cell lines with known DNA damage response pathways - Rev3 mutant cell line (AID 743014); further: nearly all actives have a fitted effect of over 55% in size; further: potency means the concentration at half of the fitted maximal effect
[13] = qHTS assay for identifying genotoxic compounds that show differential cytotoxicity against isogenic chicken DT40 cell lines with known DNA damage response pathways - Rad54/Ku70 mutant cell line (AID 743015); further: nearly all actives have a fitted effect of over 60% in size; further: potency means the concentration at half of the fitted maximal effect
[14] = qHTS assay to identify small molecule antagonists of the androgen receptor (AR) signaling pathway using the MDA cell line - cell viability counter screen (AID 743041; further: nearly all actives have a fitted effect of over 45% in size; further: potency means the concentration at half of the fitted maximal effect)
Method in brief: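 MDA-kb2 AR-luc human breast carcinoma cells (MMTV-luciferase, AR/GR responsive) were treated with compounds plus R1881 agonist for 16 h at 37 °C. Viability was read as CellTiter-Fluor fluorescence in the same wells as the reporter assay.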

[15] = qHTS assay to identify small molecule antagonists of the thyroid receptor (TR) signaling pathway - cell viability counter screen (AID 743064); further: nearly all actives have a fitted effect of over 50% in size; further: potency means the concentration at half of the fitted maximal effect
Method in brief: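 CellTiter-Fluor readout, 30 min at 37 °C/5% CO2, following 23.5 h incubation of GH3.TRE-Luc cells with test compound and 1 nM T3 (final).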

[16] = qHTS assay to test for compound auto fluorescence at 590 nm (red) in HepG2 cell free culture (AID 720684); further: potency means the concentration at half of the fitted maximal effect
Method in brief: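 Red fluorescence (540 nm excitation, 590 nm emission) was measured after compound transfer into cell-free MEM supplemented with 10% FBS. Values are equivalencies against Rose Bengal sodium.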

[17] = qHTS assay to identify small molecule antagonists of the androgen receptor (AR) signaling pathway - cell viability counter screen (AID 743033; further: nearly all actives have a fitted effect of over 45% in size)
[18] = target: Androgen receptor (Homo sapiens) (UniProt P10275); experiment: qHTS assay to identify small molecule antagonists of the androgen receptor (AR) signaling pathway (AID 743035; active means well fitted inhibition curve with a large enough effect in the signal ratio in the repeat runs, not every such curve was filed as active; the % refers to the signal ratio)
Chain of Androgen receptor (Homo sapiens) (P10275 whole entry, looked up): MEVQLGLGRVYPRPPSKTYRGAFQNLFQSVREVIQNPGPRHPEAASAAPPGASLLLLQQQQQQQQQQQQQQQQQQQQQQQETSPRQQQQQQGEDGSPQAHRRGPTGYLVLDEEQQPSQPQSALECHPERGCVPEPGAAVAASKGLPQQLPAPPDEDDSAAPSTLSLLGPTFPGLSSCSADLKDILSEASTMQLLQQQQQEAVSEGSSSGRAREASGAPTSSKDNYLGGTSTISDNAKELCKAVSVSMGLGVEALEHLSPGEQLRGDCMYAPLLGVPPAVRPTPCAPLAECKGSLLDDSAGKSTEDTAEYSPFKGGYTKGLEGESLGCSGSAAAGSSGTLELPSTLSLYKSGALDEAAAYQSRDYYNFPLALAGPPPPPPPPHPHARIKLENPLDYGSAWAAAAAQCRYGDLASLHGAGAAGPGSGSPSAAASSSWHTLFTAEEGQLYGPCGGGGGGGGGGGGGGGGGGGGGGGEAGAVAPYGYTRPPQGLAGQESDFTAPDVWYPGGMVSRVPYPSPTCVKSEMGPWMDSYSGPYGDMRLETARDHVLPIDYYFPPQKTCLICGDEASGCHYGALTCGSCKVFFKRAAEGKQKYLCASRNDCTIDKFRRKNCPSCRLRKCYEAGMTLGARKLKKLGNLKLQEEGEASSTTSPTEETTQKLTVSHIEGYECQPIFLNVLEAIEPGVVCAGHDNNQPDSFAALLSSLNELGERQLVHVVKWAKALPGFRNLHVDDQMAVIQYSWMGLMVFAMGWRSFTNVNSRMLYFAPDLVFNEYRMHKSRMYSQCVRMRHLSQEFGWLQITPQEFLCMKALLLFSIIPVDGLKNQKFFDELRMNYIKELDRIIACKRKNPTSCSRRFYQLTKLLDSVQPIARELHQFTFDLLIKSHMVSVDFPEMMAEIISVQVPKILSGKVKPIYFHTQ
Method in brief: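 Antagonism is scored as loss of R1881-driven beta-lactamase reporter expression in HEK293 cells carrying the reporter under a UAS element, after 16 h co-treatment at 37C and a 2 h room-temperature FRET substrate read.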

[19] = target: Androgen receptor (Homo sapiens) (UniProt P10275); experiment: qHTS assay to identify small molecule agonists of the androgen receptor (AR) signaling pathway using the MDA cell line (AID 743040; further: nearly all actives have a fitted effect of over 20% in size)
Method in brief: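 MDA-kb2 breast carcinoma cells stably carrying an MMTV-driven luciferase reporter (AR- and GR-responsive) were seeded and held 5 h at 37C, 0% CO2, then exposed to compounds in DMSO for 16 h. Luminescence was read 30 min after ONE-Glo addition.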

[20] = target: Androgen receptor (Homo sapiens) (UniProt P10275); experiment: qHTS assay to identify small molecule agonists of the androgen receptor (AR) signaling pathway (AID 743036; active means well fitted activation curve with a large enough effect in the signal ratio in the repeat runs, with a control signal flat, not every such curve was filed as active; the % refers to the signal ratio)
Method in brief: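 Following a 4 h settling period, AR-UAS-bla HEK293 cells were dosed with compounds for 16 h at 37C. A 2 h room-temperature incubation with LiveBLAzer B/G FRET substrate preceded the fluorescence measurement.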

Measured: Potency
On the % scale 0 is the no-effect control and ±100 the full control effect; tags describe the fitted curve by direction and shape or compound fluorescence and quenching.

CC(C)OC=O
72.9 µM (active) and inactive: [12]
not listed: [16] | [17] | [18] | [19] | [20]
inactive: all other assays above

O=C(c1ccc(OCCN2CCCCC2)cc1)c1c(-c2ccc(O)cc2)sc2cc(O)ccc12
active: [10] 23.9 µM | [11] 3.35 µM and 27.3 µM and 5.45 µM | [12] 1.06 µM and 612 nM and 686 nM | [13] 7.5 µM and 9.7 µM and 1.37 µM | [14] 68.7 µM and 61.1 µM | [15] 6.68 µM and 4.33 µM and 6.11 µM
inactive: [1] | [2] | [3] | [4] | [16] | [5] | [6] | [7]

CCC(C)(O)CCCC(C)C (stereo not given)
not listed: [15] | [16] | [18] | [19] | [20]
inactive: all other assays above

O=S(=O)(O)c1ccc(O)cc1
not listed: [16] | [17] | [18] | [19] | [20]
inactive: all other assays above

c1ccc2cc(Nc3ccc(Nc4ccc5ccccc5c4)cc3)ccc2c1
not listed: [5] | [17] | [20]
inactive: all other assays above

Cc1c(C(N)=O)cc([N+](=O)[O-])cc1[N+](=O)[O-]
not listed: [18] | [19] | [20]
inactive: all other assays above

O=C1OC2(c3cc(Br)c(O)c(Br)c3Oc3c2cc(Br)c(O)c3Br)c2c(Cl)c(Cl)c(Cl)c(Cl)c21
49.1 µM (active) and inactive: [9]
active: [4] 2 µM [fluorescent] and 14.1 µM [fluorescent] | [16] 1.78 µM [fluorescent] and 10 µM [fluorescent] | [6] 28.2 µM [fluorescent] | [14] 4.33 µM and 37.1 µM | [15] 24.4 µM and 41.6 µM
not listed: [10] | [11] | [18] | [19] | [20]
inactive: all other assays above

OC[C@H]1O[C@@H]2O[C@H]3[C@H](O)[C@@H](O)[C@@H](O[C@H]4[C@H](O)[C@@H](O)[C@@H](O[C@H]5[C@H](O)[C@@H](O)[C@@H](O[C@H]6[C@H](O)[C@@H](O)[C@@H](O[C@H]7[C@H](O)[C@@H](O)[C@@H](O[C@H]8[C@H](O)[C@@H](O)[C@@H](O[C@H]1[C@H](O)[C@H]2O)O[C@@H]8CO)O[C@@H]7CO)O[C@@H]6CO)O[C@@H]5CO)O[C@@H]4CO)O[C@@H]3CO
not listed: [12] | [18] | [19] | [20]
inactive: all other assays above

O=C1c2cccc(O)c2C(=O)c2c(O)cccc21
not listed: [8] | [9] | [12] | [18] | [19] | [20]
inactive: all other assays above

CCCCNS(=O)(=O)c1ccccc1
not listed: [17] | [18] | [19] | [20]
inactive: all other assays above

Cc1cc2nc3c(=O)[nH]c(=O)nc-3n(C[C@H](O)[C@H](O)[C@H](O)CO)c2cc1C
18.8 µM (active) and inactive: [13]
active: [1] 35.5 µM [fluorescent] [middle of 4 runs] | [3] 31.6 µM [fluorescent] [middle of 4 runs] | [6] 17.8 µM [fluorescent] and 39.8 µM [fluorescent] and 35.5 µM [fluorescent]
inactive: [2] | [4] | [16] | [7] | [8] | [10] | [11] | [12]

CC(=O)C1(C)CC2=C(CCCC2(C)C)CC1C (stereo not given)
inactive and 54.5 µM (active): [13]
not listed: [16] | [17]
inactive: all other assays above

O=Cc1ccccc1O
not listed: [12] | [18] | [19] | [20]
inactive: all other assays above

CC(CCC(=O)O)(c1ccc(O)cc1)c1ccc(O)cc1
not listed: [2] | [17] | [18] | [19] | [20]
inactive: all other assays above

Nc1ccc(Cl)cc1Cl
not listed: [2] | [17] | [18] | [19] | [20]
inactive: all other assays above

O=C(c1ccccc1)c1ccc(O)cc1O
not listed: [2] | [5] | [13] | [17] | [18] | [19] | [20]
inactive: all other assays above

C[Si](C)(C)O[Si](C)(C)C
not listed: [2] | [8] | [9] | [18] | [19] | [20]
inactive: all other assays above

OCCO
not listed: [2] | [8] | [9] | [17]
inactive: all other assays above

CC(C)OB(OC(C)C)OC(C)C
not listed: [1] | [18] | [19] | [20]
inactive: all other assays above

CC(=O)CC/C=C(\C)CCC=C(C)C
inactive: [1] | [3] | [4] | [5] | [6] | [7] | [10] | [11] | [13] | [14] | [15]

C/C=C/C(=O)O
not listed: [2] | [18] | [19] | [20]
inactive: all other assays above

CCCCOCCOCCOCCO
not listed: [2] | [5] | [8] | [9] | [18] | [19] | [20]
inactive: all other assays above

O=c1oc(=O)c2cc3c(=O)oc(=O)c3cc12
not listed: [2] | [8] | [9] | [16] | [17] | [18] | [19] | [20]
inactive: all other assays above

CCC(C)CO (stereo not given)
not listed: [2] | [15] | [17] | [18] | [19] | [20]
inactive: all other assays above

Cc1[nH]c(=O)c(C#N)cc1-c1ccncc1
not listed: [2] | [5] | [8] | [9] | [17] | [18] | [19] | [20]
inactive: all other assays above

C=C(C)C(=O)OCCOC(=O)C(=C)C
not listed: [2]
inactive: all other assays above

O=[N+]([O-])c1ccc2c(c1)Cc1ccccc1-2
not listed: [5] | [9] | [15] | [16] | [17] | [18] | [19] | [20]
inactive: all other assays above

CC1=CCC(C(C)(C)O)CC1 (stereo not given)
not listed: [2] | [5] | [8] | [9] | [12] | [16] | [17]
inactive: all other assays above

O=CCc1ccccc1
inactive and 54.5 µM (active): [13]
not listed: [5] | [12] | [16] | [18] | [19] | [20]
inactive: all other assays above
